Experimental findings from PubChem BioAssay (NCI) are described below.

“And” between values parts separate entries of the source, which are not always exact repeats. Equal values may be shown once. This is part of a sample that, as a whole, favours compounds with a hit. Of some 83,000 tested, about 20% had one in any assay.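 Single-concentration screen, 48 h exposure, 96-well plates. Endpoint: percent growth. Below 10 = active.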 The source made the active and inactive calls.

The test has as its system HCT-116 colon. Put plainly: NCI-60 one-dose screen, 48 h (100 = growth as untreated, 0 = no growth, -100 = all killed). Particulars: 10 µM unless noted.
For `O=C(Nc1ccc(F)cc1)c1cc2cc(Nc3nc(-c4ccccc4)nc4ccccc34)ccc2oc1=O`, the growth is 96.3% (inactive).

Consider `COC(=O)c1c2c(c(C)[n+]([O-])c1C)C(=O)C(NCCN1CCOCC1)=CC2=O`, for which the growth is 28.3% (inactive).

Regarding `COc1c(O)c(O)cc2c3c(oc12)CC(c1ccc2c(c1)OCO2)CC3=O` (stereo not drawn), the growth is 32.1% (inactive).

Regarding `O=C1CCCCN1CCCCC#Cc1cccc(C#Cc2cccnc2)c1`, the growth is 141% (inactive) and 39.7% (inactive).

On to `Cc1ccc(-c2nc3nc(-c4ccc(Cl)cc4)nc(N4CCCNCC4)c3o2)cc1`, for which the growth was -75.6% (active).

For the molecule `CC(=O)c1c(C)nc2ccccc2c1/C=C/c1cccc(C)c1`, the growth was 32.9% (inactive).

On to `CCOC(=O)C(=CCC(C)C)C(=O)OCC`, for which the growth is 98.9% (inactive).

Turning to `BrC1=C(Br)C(Br)(Br)C(Br)=C1Br`, the growth was 65.1% (inactive).

With `COc1ccc(-c2csc(NC(=O)CN3CCN(CCO)CC3)n2)cc1NS(=O)(=O)c1cccc2c(N(C)C)cccc12`, the growth was 73.5% (inactive).

With `Cc1nnc(NS(=O)(=O)c2ccc(N=Nc3ccc(N)nc3N)cc2)s1`, the growth was 99.7% (inactive) and 103% (inactive).

In the case of `CCCCCCCCCCCCCCCCCCn1cc(COc2ccc(C=O)cc2)nn1`, the growth is 76.8% (inactive).

Turning to `C=C(C)[C@@H]1CC[C@]2(C(=O)O)CC[C@]3(C)[C@H](CC[C@@H]4[C@@]5(C)CCC(N)C(C)(C)[C@@H]5CC[C@]43C)[C@@H]12` (stereo partly drawn), the growth was 2.64% (active).

On to `Cc1ccc(-c2nc3nc(-c4ccc(Br)cc4)nc(N4CCCNCC4)c3o2)cc1`, for which the growth was -79.8% (active).

With `O=C(Nc1ncc(Cc2cccc(C(F)(F)F)c2)s1)c1ccc2c(c1)OCCO2`, the growth was 10.9% (inactive).

With `COCCn1cc(-c2nc(-c3cn(CCOC)c4ncccc34)cs2)c2ccccc21`, the growth was 79.9% (inactive).

Take `O=C(N=Nc1c(O)[nH]c2ccccc12)Nc1ccccc1Cl`: the growth was 89.8% (inactive).

`CC1(C)C(N)=Nc2cc(OCCCN3Cc4ccc(OCCc5cn(CC(=O)N6CCC(CCN7CCCC7)CC6)nn5)cc4C3)c(OCC3CC3)cc21`: the growth is 103% (inactive).

In the case of `COc1ccc(CN2CCc3c(Cl)nc(N)nc3C2=O)c(OC)c1`, the growth is -72.7% [100 µM] (active).

With `C=C(CNCCO)[C@@H]1CC[C@]2(CO)CC[C@]3(C)[C@H](CC[C@@H]4[C@@]5(C)CCC(NCCc6ccc(O)cc6)C(C)(C)[C@@H]5CC[C@]43C)[C@@H]12` (stereo partly drawn), the growth is -94.4% (active).

With `COc1ccc2nc3cc(Cl)ccc3c(NCCCNCCC(C)O)c2c1` (stereo not drawn), the growth is -49.9% (active).

For `Clc1ccc(CNc2ccc3nc(CCC4CCCCC4)[nH]c3c2)cc1`, the growth was 36.2% (inactive).

On to `Nc1n[nH]c2cccc(C#Cc3cccc(NC(=O)c4ccc(N5CCOCC5)c(C(F)(F)F)c4)c3)c12`, for which the growth is 2.84% (active).

For `ON=C1CCCCCCCC1`, the growth was 105% (inactive) and 104% (inactive).

For the molecule `Cc1ccc(C(=O)Nc2ccc(CN3CCN(C)CC3)c(C(F)(F)F)c2)cc1C#Cc1cnc(N)cc1C#N`, the growth was -87% (active).

In the case of `COc1nc(=O)n(C2C=CC(=O)O2)cc1F` (stereo not drawn), the growth is 34.3% (inactive).

As for `OB(O)c1ccsc1-c1nc2ccc3[nH]ncc3c2c2c1CCCC2`, the growth is 26.4% (inactive).

For the molecule `Cc1ccc(NC(=O)c2sc3nc(C)c(C(=O)c4ccccc4)cc3c2N)cc1`, the growth is 97.7% (inactive).

As to `O=C1C(c2c[nH]c3ccccc23)=C(c2coc3cc(Br)ccc23)C(=O)N1O`, the growth was 96.7% (inactive).

`O=C1Nc2ccccc2/C1=C/c1cccn1CCCCCn1c2ccccc2c(=O)c2ccccc21`: the growth was 69.8% (inactive).

For `O=C(/C=C/c1ccc(Cl)s1)c1ccc(Cl)s1`, the growth was 68.2% (inactive) and 85.8% (inactive).

`NC(N)=NC(N)=NCCCc1ccco1`: the growth was 108% (inactive).

Take `Cc1nc2sc(C(=O)Nc3cccc(Cl)c3C)c(N)c2cc1C(O)c1ccccc1` (stereo not drawn): the growth is 8.63% (active).

Take `COc1cc2ncnc(Nc3ccc(F)c(Cl)c3)c2cc1OCC(=O)N1CCCCC1`: the growth is 79.6% (inactive).

As for `S=c1nc(CS)[nH]c2ccccc12`, the growth is 100% (inactive).

Turning to `O=C1/C(=C/c2cn(-c3ccccc3)nc2-c2ccccc2)SC(=S)N1c1ccccc1`, the growth is 102% (inactive).

For `O=C(c1ccc(Nc2nccc(NCCCNc3ccnc4cc(Cl)ccc34)n2)cc1)N1CCCCC1`, the growth was 26.7% (inactive).

With `O=C1/C(=C/c2cn(-c3ccccc3)nc2-c2ccccc2)SC(=S)N1c1ccc(Cl)cc1`, the growth was 64.1% (inactive).

`COc1cc(/C=C2\C(=O)N(CCCCn3c4ccccc4c(=O)c4ccccc43)c3ccccc32)cc(OC)c1O`: the growth is 57.6% (inactive).
